PubChem BioAssay (NCATS)
“And” between values parts separate entries of the source, which are not always exact repeats. Identical values can stand only once. Inconclusive results are not listed. The source made the active and inactive calls. Unless noted, the call rests on the fitted dose curve; in most records, active means well fitted curve in the direction sought with a large enough effect; inconclusive means small, poorly fitted or top-dose-only effect, or another doubt; inactive means no such curve, though single readings can be large; an effect the other way counts as inactive or inconclusive.

Columns and labels:
[1] = target: Cytochrome P450 1A2 (Homo sapiens) (UniProt P05177); test: p450-cyp1a2 (AID 410; calls by dose curve; further: potency means the concentration at half of the fitted maximal effect)
Chain of Cytochrome P450 1A2 (Homo sapiens) (P05177 whole entry, looked up): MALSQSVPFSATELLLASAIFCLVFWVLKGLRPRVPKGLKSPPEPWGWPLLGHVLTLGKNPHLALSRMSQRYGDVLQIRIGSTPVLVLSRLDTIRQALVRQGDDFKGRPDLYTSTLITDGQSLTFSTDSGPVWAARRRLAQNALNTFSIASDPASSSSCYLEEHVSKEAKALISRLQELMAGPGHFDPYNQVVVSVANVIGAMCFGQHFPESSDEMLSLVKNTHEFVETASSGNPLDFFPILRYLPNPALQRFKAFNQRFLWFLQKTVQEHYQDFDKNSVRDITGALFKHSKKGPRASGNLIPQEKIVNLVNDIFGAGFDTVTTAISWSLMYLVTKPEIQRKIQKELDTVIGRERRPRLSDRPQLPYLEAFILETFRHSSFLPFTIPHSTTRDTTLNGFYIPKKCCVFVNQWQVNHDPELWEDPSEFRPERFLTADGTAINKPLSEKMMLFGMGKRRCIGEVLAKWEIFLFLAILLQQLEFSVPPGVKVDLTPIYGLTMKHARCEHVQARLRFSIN
How it was run: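 Human CYP1A2 (20nM) demethylated Luciferin-ME at its Km (100uM) in 100mM KPO4. After 10 min compound preincubation, NADPH regeneration ran the reaction 60 min at room temperature. Luciferin was read by luminescence, normalized to 57 uM furafylline.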

[2] = NFAT Signaling Pathway (AID 444; active means well fitted curve in either direction with a large enough effect, not every such curve was filed as active;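 further: carbachol stimulus at about its EC50 of 1 µM final; on the % scale 0 is the no-effect control and ±100 the full control effect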); conditions: Jurkat NFAT-bla M1, carbachol, beta-lactamase ratio, 5 h; at 38 µM (top of the series)
How it was run: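 Jurkat cells carrying an NFAT-driven β-lactamase reporter and co-transfected muscarinic M1 receptor were treated with compound plus carbachol (1 uM final, an EC50 level) for 5 h at 37 °C. CCF4 loading followed for 1 h at RT; 460/530 nm ratio gave %activity.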

[3] = target: Glucocorticoid receptor (Homo sapiens) (UniProt P04150); test: GR-GFP Redistribution (AID 450;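 active means compounds whose dose series gives a full or clear partial fitted curve of increased nuclear translocation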; further: potency means the concentration at half of the fitted maximal effect); conditions: U2OS GR-GFP nuclear translocation, laser cytometry, 2 h
Chain of Glucocorticoid receptor (Homo sapiens) (P04150 whole entry, looked up, the tested form may be a part): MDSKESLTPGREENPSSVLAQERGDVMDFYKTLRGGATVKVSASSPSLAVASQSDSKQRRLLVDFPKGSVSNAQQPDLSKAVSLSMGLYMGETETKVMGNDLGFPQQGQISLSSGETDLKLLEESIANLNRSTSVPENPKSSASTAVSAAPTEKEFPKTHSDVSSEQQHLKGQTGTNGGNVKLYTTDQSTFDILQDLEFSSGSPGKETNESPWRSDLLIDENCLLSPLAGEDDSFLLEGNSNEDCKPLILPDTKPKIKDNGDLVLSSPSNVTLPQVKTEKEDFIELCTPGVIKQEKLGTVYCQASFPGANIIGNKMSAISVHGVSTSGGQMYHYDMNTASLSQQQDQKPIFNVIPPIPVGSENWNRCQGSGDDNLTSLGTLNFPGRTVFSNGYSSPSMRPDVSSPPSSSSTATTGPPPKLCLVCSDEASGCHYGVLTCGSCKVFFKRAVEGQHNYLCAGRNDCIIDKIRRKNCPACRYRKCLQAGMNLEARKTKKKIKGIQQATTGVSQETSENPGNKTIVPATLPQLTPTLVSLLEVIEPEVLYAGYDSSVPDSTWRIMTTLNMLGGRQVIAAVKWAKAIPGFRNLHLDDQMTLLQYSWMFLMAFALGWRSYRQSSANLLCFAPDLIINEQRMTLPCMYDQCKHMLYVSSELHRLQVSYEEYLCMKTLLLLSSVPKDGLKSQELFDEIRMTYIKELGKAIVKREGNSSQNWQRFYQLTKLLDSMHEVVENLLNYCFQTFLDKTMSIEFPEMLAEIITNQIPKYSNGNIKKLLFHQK

[4] = target: Glucocorticoid receptor (Homo sapiens) (UniProt P04150); test: GR-EFC Redistribution (AID 451; calls by dose curve; further: potency means the concentration at half of the fitted maximal effect); conditions: CHO-K1 GR-EFC translocation, beta-gal luminescence, 2 h
How it was run: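 CHO-K1 cells stably expressing nuclear-localized β-gal enzyme acceptor and GR fused C-terminally to the enzyme donor fragment; ligand-driven nuclear translocation restores β-gal by complementation. Compounds titrated up to 46 uM final, 2 h at 37 °C; luminescence read.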

[5] = target: Mitogen-activated protein kinase 10 (Mus musculus) (UniProt Q61831); test: JNK3 AlphaScreen Assay (AID 530; active means well fitted curve in either direction with a large enough effect, not every such curve was filed as active;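 further: kinase came from lysate of stimulated human HepG2 cells; signal reports phosphorylation of biotinylated GST-cJun 1-79 at Ser73 with 10 µM ATP; on the % scale 0 is the no-effect control and ±100 the full control effect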)
How it was run: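 JNK3 came from HepG2 lysates pre-activated with IL-1beta and TNF-alpha and phosphorylated biotinylated GST-cJun (1-79) at 10 uM ATP, pH 7.6, room temperature. Compounds were titrated. AlphaScreen signal used anti-phospho-cJun (Ser73) antibody.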

[6] = target: 3',5'-cyclic-AMP phosphodiesterase 4B (Homo sapiens) (UniProt Q07343); test: qHTS Assay for Inhibitors of PDE-IV (AID 607; active means well fitted activation curve with a large enough effect in the main read-out, with a control signal flat, not every such curve was filed as active; further: % of control where 0% means no effect)
Chain of 3',5'-cyclic-AMP phosphodiesterase 4B (Homo sapiens) (Q07343 whole entry, looked up): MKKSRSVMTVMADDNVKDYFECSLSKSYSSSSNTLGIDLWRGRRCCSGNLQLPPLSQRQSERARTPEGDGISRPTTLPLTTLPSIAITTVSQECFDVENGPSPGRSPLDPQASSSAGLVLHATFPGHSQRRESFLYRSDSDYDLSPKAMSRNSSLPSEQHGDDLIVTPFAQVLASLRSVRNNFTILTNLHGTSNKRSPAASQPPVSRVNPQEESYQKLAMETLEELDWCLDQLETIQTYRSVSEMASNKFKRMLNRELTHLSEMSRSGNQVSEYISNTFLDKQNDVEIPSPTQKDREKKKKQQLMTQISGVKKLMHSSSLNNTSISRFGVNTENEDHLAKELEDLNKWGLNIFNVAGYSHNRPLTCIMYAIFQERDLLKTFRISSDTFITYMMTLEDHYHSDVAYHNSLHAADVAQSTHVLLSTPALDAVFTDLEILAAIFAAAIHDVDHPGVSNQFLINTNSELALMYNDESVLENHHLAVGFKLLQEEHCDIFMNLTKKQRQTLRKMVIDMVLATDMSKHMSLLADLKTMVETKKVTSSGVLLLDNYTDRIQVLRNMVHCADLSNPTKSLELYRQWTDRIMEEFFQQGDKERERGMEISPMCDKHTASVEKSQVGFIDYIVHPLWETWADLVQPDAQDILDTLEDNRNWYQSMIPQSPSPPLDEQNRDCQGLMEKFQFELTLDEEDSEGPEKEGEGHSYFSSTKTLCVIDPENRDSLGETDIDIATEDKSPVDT
How it was run: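 ACTOne HEK293 cells carry a modified cAMP-gated CNG channel and express endogenous PDE4; plated 1000 cells/well, compounds up to 22.9 uM final. Membrane-potential dye fluorescence (ex 535/em 590) was read; parental cells received 10 uM forskolin + 100 uM RO 20-1724.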

[7] = target: Guanine nucleotide-binding protein G(i) subunit alpha-1 (Homo sapiens) (UniProt P63096); test: qHTS Assay for Inhibitors of RGS12 GoLoco Motif Activity (Green Fluorophore) (AID 879);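 further: 0% = labeled peptide with Gαi1 and full inhibition = labeled peptide alone without protein; negative values mean loss of peptide binding seen as reduced polarization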
Chain of Guanine nucleotide-binding protein G(i) subunit alpha-1 (Homo sapiens) (P63096 whole entry, looked up): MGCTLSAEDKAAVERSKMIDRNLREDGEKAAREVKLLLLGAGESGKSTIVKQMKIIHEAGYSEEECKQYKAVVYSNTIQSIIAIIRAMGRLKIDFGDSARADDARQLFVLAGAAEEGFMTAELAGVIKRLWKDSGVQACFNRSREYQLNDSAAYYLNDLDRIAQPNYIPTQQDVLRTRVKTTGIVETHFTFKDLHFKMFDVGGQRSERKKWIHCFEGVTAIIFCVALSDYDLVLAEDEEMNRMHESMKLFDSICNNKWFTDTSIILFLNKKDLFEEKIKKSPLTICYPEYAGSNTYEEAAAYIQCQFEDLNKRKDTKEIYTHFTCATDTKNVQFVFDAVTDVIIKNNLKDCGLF
How it was run: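 Fluorescence polarization assay: 50 nM Gαi1 with 10 nM FITC-labeled RGS12 GoLoco peptide in 10 mM Tris pH 7.5, 150 mM NaCl, 0.1 mM GDP, 0.05% NP40, 10 min at room temperature with compound.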

[8] = qHTS Assay for Identification of Small Molecule Antagonists for NFkB Signaling Pathway (AID 895; active means well fitted inhibition curve with a large enough effect in the signal ratio, with a control signal flat, not every such curve was filed as active; the % refers to the signal ratio; further: on the % scale 0 is the no-effect control and ±100 the full control effect)
How it was run: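 NFkB-bla ME-180 cervical carcinoma cells with beta-lactamase reporter under NFkB response element; compounds added, then TNF alpha at 10 pM final (EC50), 5 h at 37 C. LiveBLAzer substrate 2 h, room temperature; emission 460/530 nm at 405 nm excitation.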

[9] = target: Pyruvate kinase (Leishmania mexicana) (UniProt Q27686); test: qHTS Validation Assay for Inhibitors of Leishmania Mexicana Pyruvate Kinase (AID 945);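 further: 0% = DMSO only neutral control wells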
Chain of Pyruvate kinase (Leishmania mexicana) (Q27686 2-499 E452W): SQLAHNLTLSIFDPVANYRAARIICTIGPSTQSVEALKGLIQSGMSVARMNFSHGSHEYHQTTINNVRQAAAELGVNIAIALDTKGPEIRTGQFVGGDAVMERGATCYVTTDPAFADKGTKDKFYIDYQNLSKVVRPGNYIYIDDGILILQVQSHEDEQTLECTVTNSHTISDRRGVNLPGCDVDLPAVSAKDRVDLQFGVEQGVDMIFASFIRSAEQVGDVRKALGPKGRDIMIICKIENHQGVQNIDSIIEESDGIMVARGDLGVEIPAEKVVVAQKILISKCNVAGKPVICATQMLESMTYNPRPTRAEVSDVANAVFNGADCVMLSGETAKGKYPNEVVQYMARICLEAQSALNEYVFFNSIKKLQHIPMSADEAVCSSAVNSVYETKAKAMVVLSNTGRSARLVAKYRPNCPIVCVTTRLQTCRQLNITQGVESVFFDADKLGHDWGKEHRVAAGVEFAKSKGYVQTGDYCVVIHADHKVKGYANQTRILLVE
How it was run: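 qHTS eight-point titrations against 0.2 nM LmPYK (E451W) in imidazole buffer pH 7.2 with 0.5 mM PEP, 0.1 mM ADP; 1 h, room temperature. Readout: PKLight luminescence, normalized to neutral DMSO wells.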

[10] = target: Pyruvate kinase PKM (Homo sapiens) (UniProt P14618); test: qHTS Assay for Activators of Human Muscle Pyruvate Kinase (AID 954; active means well fitted curve in the direction sought with a large enough effect, not every such curve was filed as active;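 further: 0% = uninhibited enzyme and -100% = no enzyme or full thiadiazolimine inhibition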)
Chain of Pyruvate kinase PKM (Homo sapiens) (P14618 whole entry, looked up): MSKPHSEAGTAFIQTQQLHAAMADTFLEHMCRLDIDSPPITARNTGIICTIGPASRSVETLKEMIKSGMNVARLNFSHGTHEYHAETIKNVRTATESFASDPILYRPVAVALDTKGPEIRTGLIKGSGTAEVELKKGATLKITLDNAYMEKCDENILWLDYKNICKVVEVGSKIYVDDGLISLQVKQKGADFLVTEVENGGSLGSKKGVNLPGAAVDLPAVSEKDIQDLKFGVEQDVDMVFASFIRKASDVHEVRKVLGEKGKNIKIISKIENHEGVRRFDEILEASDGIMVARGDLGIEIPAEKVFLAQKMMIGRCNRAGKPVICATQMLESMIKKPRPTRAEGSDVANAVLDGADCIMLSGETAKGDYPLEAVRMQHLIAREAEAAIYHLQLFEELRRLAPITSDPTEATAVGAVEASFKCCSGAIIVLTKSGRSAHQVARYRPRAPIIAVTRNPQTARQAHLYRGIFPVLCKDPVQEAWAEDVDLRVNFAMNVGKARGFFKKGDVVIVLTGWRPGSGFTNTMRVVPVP
How it was run: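 Luminescence from a luciferase ATP-detection/stop reagent reported PKM2 activity. Reactions contained 0.1 nM purified human enzyme, 0.5 mM PEP, 0.1 mM ADP and 7 mM MgCl2 at pH 7.2, run 1 h at RT.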

[11] = target: Alpha-galactosidase (Coffea arabica) (UniProt Q42656); test: Counterscreen for Glucocerebrosidase Inhibitors: qHTS Assay for Coffee Bean alpha-Galactosidase at pH 4.5 (AID 957);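 further: plate controls were enzyme alone for no effect and no enzyme for full effect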
Chain of Alpha-galactosidase (Coffea arabica) (Q42656 whole entry, looked up): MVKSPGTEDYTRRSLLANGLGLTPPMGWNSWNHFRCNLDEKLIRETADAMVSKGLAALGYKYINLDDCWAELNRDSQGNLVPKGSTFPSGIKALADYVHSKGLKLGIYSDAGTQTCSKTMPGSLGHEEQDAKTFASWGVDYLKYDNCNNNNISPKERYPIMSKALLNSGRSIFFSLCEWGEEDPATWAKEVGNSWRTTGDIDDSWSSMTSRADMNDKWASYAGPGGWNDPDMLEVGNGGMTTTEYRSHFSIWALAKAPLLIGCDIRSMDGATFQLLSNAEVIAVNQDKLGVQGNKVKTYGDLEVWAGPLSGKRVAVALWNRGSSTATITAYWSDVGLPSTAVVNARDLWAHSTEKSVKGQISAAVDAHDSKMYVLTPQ
How it was run: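 Green coffee bean enzyme (2 nM final) was incubated with compounds (0.7 nM to 77 uM) and 4-methylumbelliferyl alpha-D-galactopyranoside (80 uM final) in 50 mM citric acid, 0.005% Tween-20, pH 4.5, 20 min at room temperature; AC50 from Hill fits.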

[12] = target: Alpha-galactosidase A (Homo sapiens) (UniProt P06280); test: Counterscreen for Glucocerebrosidase Inhibitors: qHTS Assay for Human alpha-Galactosidase at pH 4.5 (AID 992); further: 0% is about no effect
Chain of Alpha-galactosidase A (Homo sapiens) (P06280 whole entry, looked up): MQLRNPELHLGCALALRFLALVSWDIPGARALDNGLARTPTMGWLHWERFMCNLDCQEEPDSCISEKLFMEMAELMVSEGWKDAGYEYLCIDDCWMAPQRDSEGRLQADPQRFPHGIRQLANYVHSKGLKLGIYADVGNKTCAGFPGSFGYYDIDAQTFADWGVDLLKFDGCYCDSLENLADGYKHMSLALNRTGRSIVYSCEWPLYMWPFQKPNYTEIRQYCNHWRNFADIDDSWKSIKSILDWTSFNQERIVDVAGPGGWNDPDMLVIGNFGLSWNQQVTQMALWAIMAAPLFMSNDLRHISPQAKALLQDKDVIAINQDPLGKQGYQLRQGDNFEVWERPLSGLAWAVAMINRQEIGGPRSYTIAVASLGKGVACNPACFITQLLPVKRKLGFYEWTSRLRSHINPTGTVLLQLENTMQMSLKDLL
How it was run: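 Enzyme at 2 nM final was combined with compound (0.7 nM to 77 uM) and 80 uM 4-methylumbelliferyl alpha-D-galactopyranoside in 50 mM citric acid, 0.005% Tween-20, pH 4.5. After 20 min at room temperature, fluorescence was read (Ex 365/Em 440 nm); AC50 came from Hill fits.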

[13] = target: alpha-glucosidase (Oryza sativa, rice) (UniProt Q653V4); test: Counterscreen for Glucocerebrosidase Inhibitors: qHTS Assay for Rice alpha-Glucosidase at pH 5.0 (AID 997);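 further: 0% = full activity with enzyme and -100% = basal without enzyme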
How it was run: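 Rice alpha-glucosidase (4 nM final) with 400 uM 4-methylumbelliferyl-alpha-D-glucopyranoside in citrate buffer pH 5.0, 20 min at room temperature, stopped at pH 10; fluorescence 365/440 nm, compounds 0.7 nM–77 uM, AC50 from Hill fits.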

[14] = target: Alpha-galactosidase (Coffea arabica) (UniProt Q42656); test: Counterscreen for Glucocerebrosidase Inhibitors: qHTS Assay for Coffee Bean alpha-Galactosidase at pH 5.9 (AID 998);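 further: plate controls were uninhibited enzyme for no effect and no-enzyme basal signal for full effect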
How it was run: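 Green coffee bean enzyme (2 nM final) was incubated with compounds (0.7 nM–77 uM) and 4-methylumbelliferyl alpha-D-galactopyranoside (80 uM) in citrate buffer pH 5.9, 20 min at room temperature. High-pH stop; fluorescence 365/440 nm; AC50 from Hill fits.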

[15] = Validation of Assay for Modulators of Lamin A Splicing (AID 1459; active means well fitted curve in the direction sought with a large enough effect in the signal ratio; the % refers to the signal ratio;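 further: cells exposed to compound for two days before reading; 0% is about no effect; ratio rise marks activators and ratio drop marks inhibitors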)
How it was run: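 S3 HeLa stably expressing lamin A-EGFP splicing minigene and DsRed2, 600 cells/well in Opti-MEM with 2% FBS, treated 48 h at 37C; laser-scanning cytometry gives GFP/RFP total intensity ratio; ancitabine positive control, 0.5% DMSO vehicle.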

[16] = qHTS Assay for Lipid Storage Modulators (AID 1519; calls by dose curve); conditions: Drosophila S3 cells, BODIPY lipid droplet/cell ratio, laser cytometry, cells loaded with oleic acid
How it was run: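 Cells seeded at 5,000 per well were treated with compounds over a concentration series and loaded with oleic acid (400 uM, as added). Lipid droplet fluorescence (488 nm excitation, 500-530 nm channel) was read by laser-scanning cytometry and normalized to 20 uM Triacsin C.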

[17] = target: DNA repair nuclease/redox regulator APEX1 (Homo sapiens) (UniProt P27695); test: qHTS Validation Assay for Inhibitors of the Human Apurinic/apyrimidinic Endonuclease 1 (APE1) (AID 1705;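 further: TAMRA fluorescence gain over two minutes as APE1 cuts a quenched THF abasic duplex; on the % scale 0 is the no-effect control and ±100 the full control effect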)
Chain of DNA repair nuclease/redox regulator APEX1 (Homo sapiens) (P27695 whole entry, looked up): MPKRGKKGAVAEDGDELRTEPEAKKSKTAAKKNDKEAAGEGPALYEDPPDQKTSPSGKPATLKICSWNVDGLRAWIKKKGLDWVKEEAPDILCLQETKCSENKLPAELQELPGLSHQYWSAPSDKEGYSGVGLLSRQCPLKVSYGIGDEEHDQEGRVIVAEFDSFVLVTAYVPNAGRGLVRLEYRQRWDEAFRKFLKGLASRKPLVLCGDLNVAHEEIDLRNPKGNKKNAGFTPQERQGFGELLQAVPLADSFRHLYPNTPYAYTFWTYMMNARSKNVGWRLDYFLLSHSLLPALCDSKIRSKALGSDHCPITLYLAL
How it was run: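 Fluorogenic double-stranded THF abasic-site substrate (5'-TAMRA/3'-BHQ-2), 50 nM final. Enzyme preincubated with compound 15 min at room temperature, then substrate added. Kinetic fluorescence (ex 525/em 598 nm) read three times at 60 s intervals; activity taken as third-minus-first read difference.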

CN1CCN(c2ccc3ccccc3n2)CC1
active: Potency [1] 10 µM and 3.16 µM
12.4% and -14.2%: max response ([16]; measured here: lipid channel max response)
12.9% and -15.1%: max response ([16]; measured here: cell count channel max response)
inactive: activity change, negative = inhibition [2] -20.6% | Potency [3] > 46 µM | Potency [4] > 46 µM | outcome [5] | Potency [6] | outcome [7] | Potency [8] | outcome [9] | outcome [10] | outcome [11] | outcome [12] | outcome [13] | outcome [14] | outcome [15] | activity change, negative = inhibition ([16]; at 57.5 µM (top of the series)) -1.18% and 2.43% | Potency [17]
